In PubChem BioAssay AID743100 (Vanderbilt Specialized Chemistry Center, 2013):
A number with no mark means an inactive call. Active and inactive are the calls of the source.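 How the source made its calls: active means calcium response above 60% of the acetylcholine maximum at human M5, as a positive modulator; inactive means the rest.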

Target: Muscarinic acetylcholine receptor M5 (Homo sapiens) (UniProt P08912)
Experiment: potentiators of ACh response at human M5 – cell-based, single concentration, CHO-K1 hM5, calcium flux (AID 743100)
Details: CHO-K1 hM5, Fluo-4 calcium flux, ACh EC20, stronger effect = higher value; at 10 µM unless noted

Sequence of Muscarinic acetylcholine receptor M5 (Homo sapiens) (P08912 whole entry, looked up): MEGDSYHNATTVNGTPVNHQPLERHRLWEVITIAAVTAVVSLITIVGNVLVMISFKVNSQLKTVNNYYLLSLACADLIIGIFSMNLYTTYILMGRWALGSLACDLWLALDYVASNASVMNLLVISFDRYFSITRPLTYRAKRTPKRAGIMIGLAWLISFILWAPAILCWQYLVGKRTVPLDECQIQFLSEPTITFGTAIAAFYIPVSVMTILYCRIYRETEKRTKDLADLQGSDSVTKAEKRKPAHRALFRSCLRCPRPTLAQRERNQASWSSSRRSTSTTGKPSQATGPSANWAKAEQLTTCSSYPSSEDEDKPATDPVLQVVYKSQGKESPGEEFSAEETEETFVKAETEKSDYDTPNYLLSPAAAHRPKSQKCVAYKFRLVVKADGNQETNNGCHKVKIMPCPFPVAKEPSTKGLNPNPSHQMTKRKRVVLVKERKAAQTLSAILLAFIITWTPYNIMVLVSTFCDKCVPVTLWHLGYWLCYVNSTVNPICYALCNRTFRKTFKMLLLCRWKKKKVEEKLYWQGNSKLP

CCN(Cc1cccc(C)c1)C(=O)C1CCN(S(=O)(=O)c2ccc3cn[nH]c3c2)CC1
% ACh max response: 85.8% (active)

COc1ccc(S(=O)(=O)N2CCC(CN(Cc3ccccc3)C(C)=O)CC2)cc1
% ACh max response: 11.8%

CCN(Cc1ccccc1)C(=O)C1CCN(S(=O)(=O)Cc2ccccc2Br)CC1
% ACh max response: 5.25% [at 30 µM]

CCN(Cc1ccccc1)C(=O)C1CCN(S(=O)(=O)c2c(C)noc2C)CC1
% ACh max response: 25.9% [at 30 µM]

CCN(Cc1ccccc1)C(=O)C1CCN(S(=O)(=O)C(C)C)CC1
% ACh max response: 20.8% [at 30 µM]

CCN(CC1CCN(S(=O)(=O)c2ccc3occc3c2)CC1)C(=O)c1ccccc1
% ACh max response: 10.9%

COc1ccc(S(=O)(=O)N2CCC(C(=O)N(C)Cc3ccccc3)CC2)cc1
% ACh max response: 64.5% [at 30 µM] (active)

CCN(Cc1ccccc1)C(=O)C1CCN(S(=O)(=O)c2cccc(C)c2)CC1
% ACh max response: 63.8% [at 30 µM] (active)

CCN(Cc1ccccc1)C(=O)C1CCN(S(=O)(=O)Cc2cccc(C(F)(F)F)c2)CC1
% ACh max response: 25.5% [at 30 µM]

CCN(Cc1ccccc1)C(=O)C1CCN(S(=O)(=O)c2ccc3cn(C)nc3c2)CC1
% ACh max response: 64.9% (active)

CCN(Cc1ccccc1C(F)(F)F)C(=O)C1(F)CCN(S(=O)(=O)c2ccc3[nH]ncc3c2)CC1
% ACh max response: 75.9% (active)

CCN(Cc1ccc(OC(F)(F)F)cc1)C(=O)C1CCN(S(=O)(=O)c2ccc3cn[nH]c3c2)CC1
% ACh max response: 40.8%

CCN(Cc1ccccc1)C(=O)C1CCN(S(=O)(=O)c2ccccc2)CC1
% ACh max response: 71.5% [at 30 µM] (active)

CCN([C@H](C)c1ccccc1)S(=O)(=O)C1CCN(S(=O)(=O)c2ccc3occc3c2)CC1
% ACh max response: 14.6%

CCN(Cc1ccc(Oc2ccccc2)cc1)C(=O)C1CCN(S(=O)(=O)c2ccc3cn[nH]c3c2)CC1
% ACh max response: 39.1%

CCN(CC1CCN(S(=O)(=O)c2ccc(OC(F)(F)F)cc2)CC1)C(=O)c1ccccc1
% ACh max response: 10.5%

CCN(Cc1ccccc1)C(=O)C1CCN(S(=O)(=O)c2ccc(OC)cc2)CC1
% ACh max response: 78.4% [at 30 µM] (active)

CCN(Cc1ccccc1)C(=O)C1CCN(S(=O)(=O)c2cccc(C(F)(F)F)c2)CC1
% ACh max response: 63.9% [at 30 µM] (active)

CCN(Cc1ccccc1C(F)(F)F)C(=O)C1(F)CCN(S(=O)(=O)c2ccc(-n3cccn3)cc2)CC1
% ACh max response: 51.8%

CCN(Cc1ccccc1)C(=O)C1CCN(S(=O)(=O)c2ccc3nn(C)cc3c2)CC1
% ACh max response: 51.4%

CCN([C@H](C)c1ccccc1)S(=O)(=O)C1CCN(S(=O)(=O)c2ccc3cn[nH]c3c2)CC1
% ACh max response: 19.4%

CCN(Cc1ccccc1)C(=O)C1CCN(S(=O)(=O)c2cccc(OC)c2)CC1
% ACh max response: 72.2% [at 30 µM] (active)

CCN(Cc1ccccc1)C(=O)C1CCN(S(=O)(=O)c2ccc(C(C)(C)C)cc2)CC1
% ACh max response: 59.3% [at 30 µM]

CCN(Cc1ccccc1)C(=O)C1CCN(S(=O)(=O)c2cccnc2)CC1
% ACh max response: 34.5%

CCN(Cc1ccccc1)C(=O)C1CCN(S(=O)(=O)c2ccc(N3CCOCC3)nc2)CC1
% ACh max response: 70% [at 30 µM] (active)

CC(=O)N(Cc1ccccc1)CC1CCN(S(=O)(=O)c2ccc3cn[nH]c3c2)CC1
% ACh max response: 11.4%

CCN(Cc1ccccc1)C(=O)C1CCN(S(=O)(=O)c2ccccc2OC(F)(F)F)CC1
% ACh max response: 17.5% [at 30 µM]

CCN(Cc1ccccc1)C(=O)C1CCN(S(=O)(=O)c2cccc(F)c2)CC1
% ACh max response: 63.2% [at 30 µM] (active)

CCN(Cc1ccccc1)C(=O)C1CCN(S(=O)(=O)c2ccc(C(F)(F)F)cc2)CC1
% ACh max response: 62.6% [at 30 µM] (active)

CCc1ccc(S(=O)(=O)N2CCC(C(=O)N(CC)Cc3ccccc3)CC2)cc1
% ACh max response: 64.3% [at 30 µM] (active)

CCN(Cc1cccc(C#N)c1)C(=O)C1CCN(S(=O)(=O)c2ccc3cn[nH]c3c2)CC1
% ACh max response: 46.2%

CCN(Cc1ccccc1)C(=O)C1CCN(S(=O)(=O)c2ccc(C(C)=O)cc2)CC1
% ACh max response: 58.4% [at 30 µM]

CCNC(=O)C1(Cc2ccccc2)CCN(S(=O)(=O)c2ccc3occc3c2)CC1
% ACh max response: 22.2%

CCN(Cc1ccccc1)C(=O)C1CCN(S(=O)(=O)c2ccc(C)cc2)CC1
% ACh max response: 73.7% [at 30 µM] (active)
